Screens as filed in PubChem BioAssay.
Sampled rows, rich in hits. Any-hit rate of the full collection: about 6.7%.
Pf Dd2 inh – P. falciparum Dd2 growth inhibitors, primary screen, SYBR Green fluorescence, single dose replicates; activity change, % at 10 µM; 72 h; stronger effect = lower value; 2.3% of 94,000 active; in the data active means activity change below about -80%; inconclusive means no clear call, values can overlap the other calls
C diff HTS – C. difficile growth inhibitors, primary screen, HTS; 0.25% of 86,000 active; Clostridium difficile clinical isolate growth, OD600, 24 h; stronger effect = lower value; growth activity, negative = inhibition, % at 16 µg/mL (by protocol);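 active means mean growth activity at or below -80% and every replicate also at or below -80%; inconclusive means mean at or below -80% but some replicate above -80%; inactive means mean growth activity above -80%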;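 further: 0% = DMSO wells and -100% = levofloxacin 16 µg/mL wells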
T cruzi growth-1 – T. cruzi intracellular proliferation inhibitors, primary screen, cell-based, beta-gal Tulahuen parasites, NIH3T3 host, luminescence; AID 624255, 2012; inhibition, % at 8.34 µM; T. cruzi beta-gal in NIH3T3, GalScreen luminescence, 90 h; 5.9% of 77,000 active;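 active means mean inhibition above about 93%, with at least 55% of replicates each passing it, limit read from the data, passing the limit was not always enough; inconclusive means only one of those two conditions holds; inactive means neither condition holds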
T cruzi growth-2 – T. cruzi intracellular proliferation inhibitors, confirmation, cell-based, NIH3T3 host, beta-gal parasite, luminescence, cherry-pick | shares compounds with T cruzi growth-1 | T. cruzi beta-gal in NIH3T3, GalScreen luminescence, 90 h | inhibition, % at 8.35 µM | 72% of 5,600 active;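 active means mean replicate inhibition above about 95% and at least 55% of replicates individually reaching it, limit read from the data; inconclusive means only one of the two criteria is met; inactive means neither criterion is met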
T cruzi growth-3 – inhibitors of intracellular T. cruzi replication, confirmation, NIH3T3 host cells, beta-gal parasites, cherry-pick, set 2; shares compounds with T cruzi growth-1; T. cruzi beta-gal in NIH3T3, GalScreen luminescence, 90 h; inhibition, % at 2.09 µM; 21% of 5,600 active; AID 651740, 2012;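 active means mean inhibition above about 95%, with at least 55% of replicates also reaching it, limit read from the data; inconclusive means meets just one of the two conditions; inactive means meets neither condition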;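 further: plate controls were neutral control median for no effect and positive control median for full effect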
3T3 cytotox – cytotoxicity in mouse NIH/3T3 fibroblasts, confirmation, cytotoxicity control for T. cruzi proliferation inhibitor project, cell-based, cherry-pick, single point | 14% of 5,600 active | NIH/3T3 viability, CellTiter-Glo ATP luminescence, 90 h | cytotoxicity (signal decrease), % at 8.35 µM | AID 651742, 2012 | shares compounds with T cruzi growth-1;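 active means mean signal decrease across replicates above about 35% based on untreated-well scatter, with enough replicates individually passing, limit read from the data; inconclusive means no rule stated though some were filed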;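 further: 0% = median of neutral control wells and 100% = median of positive control wells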
3T3 cytotox 2 – NIH/3T3 fibroblast cytotoxicity, confirmation, cytotoxicity control, cell-based, cherry-pick, single point, set 2 | shares compounds with T cruzi growth-1 | NIH/3T3 viability, CellTiter-Glo ATP luminescence, 90 h | inhibition, % at 24.9 µM | 56% of 5,600 active;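 active means mean loss of cell viability signal at or above a set limit, and enough replicates individually reaching it; inconclusive means meets only the mean limit or only the replicate share; inactive means meets neither condition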;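 further: 0% = median of neutral control wells and 100% = median of positive control wells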
Active calls of the source: *; ? = inconclusive; . = not tested or not shown.

SMILES | Pf Dd2 inh | C diff HTS | T cruzi growth-1 | T cruzi growth-2 | T cruzi growth-3 | 3T3 cytotox | 3T3 cytotox 2
C[C@H](CO)N1C[C@H](C)[C@@H](CN(C)Cc2ccncc2)Oc2c(NC(=O)c3ccncc3)cccc2C1=O | 17.7 | -7.2 | 44.4 | . | . | . | .
CN1C(=O)c2cc(NC(=O)c3cccs3)ccc2OC[C@H]2O[C@H](CC(=O)NCCN3CCCCC3)CC[C@@H]21 | -4.8 | -4.2 | -32.0 | . | . | . | .
CN(C)CC#Cc1ccc([C@H]2[C@@H](CO)N3CCCCN(C(=O)CN(C)C)C[C@@H]23)cc1 | -0.5 | 1.9 | -4.8 | . | . | . | .
COc1ccc(C#Cc2ccc3c(c2)O[C@@H](CN(C)C(=O)Nc2cccc(OC)c2)[C@@H](C)CN([C@@H](C)CO)S3(=O)=O)cc1 | -89.5* | . | ? | 105.1* | 108.2* | 36.7* | 33.5*
Cc1noc(C)c1NC(=O)Nc1ccc2c(c1)C(=O)N([C@H](C)CO)C[C@H](C)[C@@H](CN(C)Cc1ccc(Cl)c(Cl)c1)OCCCC[C@H](C)O2 | -26.0 | -2.7 | 36.6 | . | . | . | .
O=C(C[C@H]1C[C@@H]2c3cc(NC(=O)c4ccc5c(c4)OCO5)ccc3O[C@@H]2[C@@H](CO)O1)NCc1ccc(Oc2ccccc2)cc1 | -27.7 | -5.4 | 147.9* | 110.8* | 43.3 | 41.9* | 34.1*
C[C@@H](O)C#Cc1ccc([C@@H]2[C@H](CO)N3CCCCN(C(=O)c4ccncc4)C[C@@H]23)cc1 | 30.0 | -5.9 | 1.2 | . | . | . | .
C[C@@H]1CN([C@@H](C)CO)C(=O)c2cc(N(C)C)ccc2O[C@@H](C)CCCCO[C@H]1CN(C)Cc1ccc(C(F)(F)F)cc1 | -47.7 | 27.7 | 118.7* | 110.3* | 108.3* | 4.3 | 86.6*
C[C@@H]1CCCCO[C@H](CN(C)Cc2ccc3c(c2)OCO3)[C@@H](C)CN([C@H](C)CO)C(=O)c2cc(NC(=O)Nc3cccc4ccccc34)ccc2O1 | 16.2 | . | 90.8 | . | . | . | .
COc1ccc(CN2CC3(CN(C(=O)Cc4ccncc4)C3)c3c([nH]c4cc(OC)ccc34)[C@H]2CO)cc1 | -55.8 | 1.5 | . | . | . | . | .
C[C@H]1CN([C@@H](C)CO)S(=O)(=O)c2ccc(Br)cc2O[C@H]1CN(C)Cc1cccnc1 | -2.4 | -0.8 | . | . | . | . | .
O=C(C[C@@H]1C=C[C@H](NC(=O)Nc2ccc(C(F)(F)F)cc2)[C@H](CO)O1)NCc1ccccn1 | -9.1 | -7.8 | 39.8 | . | . | . | .
C[C@H]1CN([C@@H](C)CO)S(=O)(=O)c2ccc(C#CCN(C)C)cc2O[C@H]1CN(C)Cc1ccccn1 | -18.0 | -5.5 | 91.8* | ? | 52.2 | 6.0 | ?
CCC(=O)N1CC[C@@H]2[C@H]1c1cc(-c3cccc(OC)c3)ccc1N(C)[C@H]2CO | -5.2 | 4.0 | 90.4 | . | . | . | .
Cc1ccc(S(=O)(=O)N2C[C@@H](O)COC[C@H]3O[C@H](CC(=O)NCc4ccc(Cl)c(Cl)c4)CC[C@@H]32)cc1 | -2.9 | . | 58.0 | . | . | . | .
COc1ccc(C#Cc2ccc([C@@H]3[C@@H](CO)N4CCCCN(C(=O)c5ccncc5)C[C@H]34)cc2)cc1 | -22.2 | -5.3 | 112.3* | 106.9* | 38.2 | 45.4* | 103.1*
COc1ccc(-c2ccc([C@H]3[C@@H](CO)N4CCCCN(C(=O)c5ccc(F)cc5)C[C@H]34)cc2)cc1 | -43.7 | -3.0 | 94.5 | . | . | . | .
C[C@H]1CN([C@@H](C)CO)S(=O)(=O)c2ccc(-c3ccccc3F)cc2O[C@@H]1CN(C)Cc1cncnc1 | -18.5 | -6.9 | 35.0 | . | . | . | .
CC=Cc1ccc2n(c1=O)C[C@@H]1[C@@H](CO)[C@H](C(=O)NCCc3cn(C)cn3)N(C(=O)C3CC3)[C@H]21 (mixture of isomers) | -0.5 | -0.7 | 29.9 | . | . | . | .
COc1ccc(CN(C)C[C@H]2Oc3ccc(NC(=O)NC(C)C)cc3C(=O)N([C@H](C)CO)C[C@H]2C)cc1 | 7.5 | -0.3 | -25.0 | . | . | . | .
COc1cccc(S(=O)(=O)N2CCCCN3[C@H](CO)[C@H](c4ccc(-c5cncnc5)cc4)[C@H]3C2)c1 | 8.5 | 6.7 | 82.4 | . | . | . | .
CC(C)NC(=O)N(C)C[C@@H]1Oc2ccc(NC(=O)Nc3cccc4ccccc34)cc2C(=O)N([C@@H](C)CO)C[C@@H]1C | 21.7 | -11.2 | 11.1 | . | . | . | .
O=C(Nc1ccccc1)N1CCCCN2[C@H](CO)[C@H](c3ccc(C#Cc4cccnc4)cc3)[C@H]2C1 | -41.7 | 10.3 | 44.1 | . | . | . | .
N#C[C@@H]1[C@@H](c2ccc(-c3ccc(F)cc3)cc2)[C@H](CO)N1c1nc(-c2ccccc2)cs1 | 3.6 | 5.6 | 102.9* | 106.8* | 70.9 | 10.6 | 25.2
CCCNC(=O)N1C[C@H](C)[C@H](OC)CN(C)C(=O)c2cc(NC(=O)C3CCC3)ccc2OC[C@@H]1C | . | . | -5.5 | . | . | . | .
SMILES | Pf Dd2 inh | C diff HTS | T cruzi growth-1 | T cruzi growth-2 | T cruzi growth-3 | 3T3 cytotox | 3T3 cytotox 2
CO[C@H]1CN(C)C(=O)c2cc(NS(C)(=O)=O)ccc2OC[C@@H](C)N(C(=O)C2CCC2)C[C@@H]1C | 21.5 | . | 11.9 | . | . | . | .
O=C(C[C@@H]1C[C@H]2c3cc(NS(=O)(=O)c4ccc(F)cc4)ccc3O[C@H]2[C@H](CO)O1)NCc1ccc(Oc2ccccc2)cc1 | -47.1 | . | 46.9 | . | . | . | .
C[C@@H]1CN([C@H](C)CO)C(=O)c2cccc(NC(=O)c3cnccn3)c2O[C@@H]1CN(C)Cc1ccc(C(=O)O)cc1 | 4.4 | 0.9 | -11.9 | . | . | . | .
C[C@@H]1CN([C@H](C)CO)C(=O)c2cc(NS(=O)(=O)c3ccc(Cl)cc3)ccc2O[C@@H](C)CCCCO[C@H]1CN(C)Cc1ccc(C(F)(F)F)cc1 | -12.3 | 38.9 | 93.7 | . | . | . | .
COc1ccc(-c2ccc([C@H]3[C@@H](C#N)N(C(=O)C4CCCC4)[C@@H]3CO)cc2)cc1 | -45.0 | 9.5 | 106.0* | 77.7 | 24.0 | 11.8 | 13.9
CC(C)NC(=O)N(C)C[C@@H]1OCCCC[C@@H](C)Oc2ccc(NC(=O)CCCN(C)C)cc2C(=O)N([C@H](C)CO)C[C@H]1C | -30.9 | -4.8 | 10.3 | . | . | . | .
O=C(C[C@@H]1C[C@@H]2c3cc(NS(=O)(=O)c4ccc(F)cc4)ccc3O[C@@H]2[C@H](CO)O1)NCc1ccccc1 | -7.3 | . | -13.7 | . | . | . | .
OC[C@@H]1[C@@H](c2ccc(C#Cc3ccccc3F)cc2)[C@@H]2CN(Cc3cncnc3)CCCCN12 | -17.3 | -8.8 | 83.1 | . | . | . | .
CCC(=O)N1C[C@@H](C)[C@@H](OC)CN(C)C(=O)c2cc(NC(=O)c3ccccc3)ccc2OC[C@@H]1C | -37.2 | . | -17.4 | . | . | . | .
C[C@H](CO)N1C[C@H](C)[C@@H](CN(C)Cc2ccc(Oc3ccccc3)cc2)Oc2c(NC(=O)Nc3ccc(C(F)(F)F)cc3)cccc2C1=O | -36.3 | 3.9 | 128.7* | 101.3* | 88.7 | 8.1 | 104.3*
